Data: the supplement of paper PMC3334620
The full ranking holds about 33,000 sequences; the median of “E-score (-0.5 to 0.5)” is about -0.015, and the highest 2% start at about 0.3. The list comes from a sample in which the highest values are over-represented; it also holds similar and randomly drawn sequences.

biological target: T1, Abf1 (UniProt P14164); assay: PBM E-score (8-mer binding enrichment) (E-score (-0.5 to 0.5)); higher = stronger / more preferred TF binding; settings: protein concentration: 200 nM; construct: GST-full length
T1 sequence: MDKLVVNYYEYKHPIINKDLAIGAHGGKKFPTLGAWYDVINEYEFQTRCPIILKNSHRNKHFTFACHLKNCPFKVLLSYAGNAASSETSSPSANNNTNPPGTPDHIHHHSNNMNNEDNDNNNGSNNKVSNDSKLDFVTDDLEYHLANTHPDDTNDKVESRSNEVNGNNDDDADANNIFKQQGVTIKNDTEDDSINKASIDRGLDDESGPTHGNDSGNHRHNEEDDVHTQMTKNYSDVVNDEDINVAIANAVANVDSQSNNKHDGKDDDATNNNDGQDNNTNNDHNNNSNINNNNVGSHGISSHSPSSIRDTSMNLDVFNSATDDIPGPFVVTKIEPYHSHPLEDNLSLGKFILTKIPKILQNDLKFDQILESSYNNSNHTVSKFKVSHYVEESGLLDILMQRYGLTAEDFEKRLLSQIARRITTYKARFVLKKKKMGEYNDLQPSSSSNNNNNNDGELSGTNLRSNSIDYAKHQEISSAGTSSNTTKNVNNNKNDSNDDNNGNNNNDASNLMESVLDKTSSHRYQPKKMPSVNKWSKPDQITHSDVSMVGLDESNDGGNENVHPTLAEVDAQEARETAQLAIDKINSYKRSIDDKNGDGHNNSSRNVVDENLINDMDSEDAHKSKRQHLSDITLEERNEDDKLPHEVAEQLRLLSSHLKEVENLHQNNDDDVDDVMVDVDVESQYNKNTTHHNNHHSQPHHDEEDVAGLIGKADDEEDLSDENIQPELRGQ
Outline: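 Detection of bound protein used fluorescent anti-GST, with scans normalised by masliner. The proteins were GST-tagged yeast transcription factors applied at about 100-200 nM to universal all-10-mer Agilent arrays made double-stranded by primer extension. Each ungapped eight-base word, pooled with its reverse complement, was scored with an E-score from the Universal PBM Analysis Suite.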

Sequence	PBM E-score
GCCCTACC	-0.149
CTTTTAGA	-0.028
GCGGTTTA	-0.161
GTCATCAC	0.334
AAGACCGG	-0.0657
CAATGATA	0.322
CGTACGTC	0.359
ATGTCAAG	-0.0386
GCACCCTA	-0.149
TAATATAA	0.196
AGGAGGTG	-0.248
CCCGAGCC	-0.299
GGGTTATA	-0.105
GGTCTTTA	0.0661
CGGAAGTA	-0.0352
ATTCGTCG	0.31
CATGATAG	0.0986
CGTGACGC	0.152
ACGATACG	0.334
CGACAAAC	0.167
TCGTGAGA	0.263
CAGCGGAC	-0.105
AATCTGCA	-0.185
AGGCACGG	0.062
ACATTGAA	0.0551

Sequence	PBM E-score
GCGACGCA	0.196
AACGACGT	0.19
AACTGCGA	-0.0488
CGACCCTC	-0.152
ATACGACA	0.296
ACGTGCAA	0.21
AGACGGCT	-0.0258
CACAAAGA	0.0323
GTAATCAC	0.141
CGTACAGA	0.308
AAACGATC	0.286
CTTGATCA	0.183
ATACGGCC	0.208
TGACATAA	0.351
CTATGGGA	-0.0561
AGCACTGG	-0.168
CGATCACA	0.161
GCGAACAA	0.0737
GTGGTATA	-0.0621
AATGATCA	0.347
CAATGCCG	-0.0313
ATTGATAA	0.27
AAGTGCCA	-0.105
GGAAGTGA	0.329
AATTTGAC	0.183

Sequence	PBM E-score
ATCGGTCC	-0.295
CGCACCAA	-0.0891
ACACACGA	0.279
ATTTTACG	0.322
CTATTAAA	-0.0136
CGTCATAC	0.316
GCGAAGAA	0.148
CGTCGTAC	0.399
ATCGTCGC	0.362
ATAATAGC	0.0936
TACGACCA	0.242
TAATACGA	0.337
GCGATAAC	0.158
TCCGACGA	0.392
CGTACGGC	0.396
ATTATTAG	0.164
CGGCATAG	0.0597
CGTGATGA	0.31
ATTCGTAA	0.203
ATGTCAGC	0.0322
GCCACTAA	-0.149
TACGGCAA	0.301
TGCGACAA	0.0936
AGTATATC	0.0567
CATCATCA	0.254

Sequence	PBM E-score
ACCGTAAG	0.226
AAGATAAT	0.0926
AACTGAGA	0.0232
CTCGTCAG	0.182
ACATACCT	-0.0525
CGTCACGA	0.336
AGCTACCG	-0.0848
TCCGTAAA	0.145
AATGAAGT	-0.0259
ATCATGAA	0.121
GGCTCTCA	-0.224
GGTCCTGA	-0.0764
GCGTACAC	0.0451
CTCCGGCC	-0.212
ACGACAAT	0.329
ACGATATC	0.321
ATAATCAG	0.0922
CGTGCAAC	0.247
CTCTATAC	0.116
CAAAATGA	0.275
ACCGTCAT	0.362
GAGTATAC	0.0804
CCGACAAA	-0.0368
GTGTGATA	0.327
ATCGCAGC	-0.0387

Sequence	PBM E-score
AATCATGA	0.274
AATTGTCA	0.335
CAGTGATC	0.366
AATGAAAT	0.166
ACCAAGCT	-0.00876
ATGGTACA	-0.0607
AAGATAAC	0.171
TAATCGGA	0.0729
ACCAAGAA	-0.00575
CGCCGTTC	0.331
AGTGGATC	-0.0658
TATCGCGA	0.34
CGACACGA	0.298
ACGTATGC	0.014
CTTATCCC	-0.0767
GGTCACGA	0.27
ATTTCTTG	0.167
ACCCAGAA	-0.0336
AAATCACT	0.374
CACAACGC	-0.174
AACACTTG	-0.0627
CCTCCGTA	0.116
ACCGTAGG	0.0666
CTAAATTA	0.0644
GACGATAC	0.278

Sequence	PBM E-score
ATCGCGAT	0.411
GGGGGCAA	-0.0502
ACGAAGTC	0.152
TCGTCGCA	0.322
CACGTCTA	0.166
ACGACAAC	0.265
CAACTGGA	-0.182
CAGTACAA	0.0284
CTCGTTGA	0.0588
ACGTCGAA	0.163
ATGACATC	0.308
CGTTAGTC	0.00116
CTGGGTAA	-0.0825
ATGATCTA	0.297
ACGACAGG	0.05
GCGTGTGA	-0.00541
ACGAATGA	0.304
GAGAATAA	0.034
CCGTGACA	0.363
ATACATTC	0.0799
CGGATAGA	0.147
GCTCGAGA	-0.143
CCGTACAA	0.432
ATGATCAC	0.335
ACTGACGG	-0.0335

Sequence	PBM E-score
CTAGTGAG	-0.0339
CGTGATGC	0.0552
ACCACACA	-0.0452
GCAGACCC	-0.286
ACAACCGG	0.0327
AATGATAG	0.229
GCACGACA	0.338
ACGAAACC	0.196
GCGTCATA	0.138
GATGATTA	0.263
GAATGAAC	-0.112
ATTATGCA	-0.114
AATCATCT	0.184
CCCGGCCA	-0.267
GCCGTGCA	0.223
ACGCTAGT	0.043
CCACTGGC	-0.107
CATATTAA	0.315
AATCGTGA	0.175
AAATCAAT	0.142
ATTGACGG	0.211
CATATAAC	0.155
GGCCCTTA	-0.233
ATAGGCTC	-0.0801
ACGATAAC	0.224

Sequence	PBM E-score
CTTAGTGC	-0.0935
CACACGAC	0.295
CGGGTTAG	-0.173
GACGGGAA	0.098
ATTAAGTA	0.133
ATACAACA	0.0798
CTAGGGCA	-0.273
AACTATAT	0.205
GACGATTA	0.31
GCCAGGCA	-0.186
GCCTCCAA	-0.121
GAGATATA	0.147
CCTGTCAC	0.149
CGTACCAA	0.353
CCCACAAC	-0.0362
GCAGACGA	0.174
ACCGGACC	-0.113
ACGTGTGA	0.213
AAGTGATA	0.39
ATCATTCA	0.278
CTTGTTAA	-0.072
AATGATGG	0.0838
ATACGGTC	0.26
CCAAAAGC	-0.0875
ATATCGGG	0.018

Sequence	PBM E-score
CCCAAAGG	-0.158
GGTATTTA	0.0301
GCCGTACC	0.356
GCCCCTTA	-0.138
ATCATCAT	0.376
CACGGACA	0.162
AAATCATC	0.278
ATTCGTCC	0.296
AGACCATC	-0.195
GTGATAAC	0.371
ACACGGCG	0.305
CGAAGGGC	-0.116
CGAGCTTA	-0.0534
GCGTGATA	0.353
AATACTAT	-0.00924
CGGTACGA	0.291
ATGACTAA	0.146
AATGATGT	0.325
GAATGACA	0.311
GGGTTACC	-0.0518
ATCGTCTC	0.25
TAAAGACA	-0.183
ACCCCCGT	-0.0911
ACATCACC	0.353
GCCCACGA	0.019

Sequence	PBM E-score
AGTGATAT	0.442
AACGGCTA	0.193
GCGTGGCA	-0.0717
CATACGAA	0.267
GAGATCAC	0.347
ATATCGGC	0.149
GCCCAAAA	-0.114
GATCACAC	0.118
AGTAGAGC	-0.168
ATCACGCG	0.373
GTTGACGA	0.21
CAAGCCCG	-0.172
AGGTAGAC	-0.249
CGTCATAG	0.143
ACGTCACG	0.326
CCTACGAA	0.253
CGCGTTGA	0.0564
CTGACAAA	0.0266
CGCGATTA	0.0309
ATCGCGAA	0.199
GTGGTGTA	-0.0517
GAATGAGC	0.051
AAGTCACA	0.125
ATGATGCA	0.309
AAGGACAT	0.0941

Sequence	PBM E-score
CGGTACAA	0.211
ACATCCTA	0.0617
ATCACTGG	0.332
ATATACCG	0.268
GAACAATC	0.0605
GCACGATA	0.355
AATCTCTC	0.0576
ATTATACG	0.331
CTTTATCC	-0.0621
GCGTCCTA	-0.0099
CGTTCGTA	0.345
GCCTAGAC	-0.11
ATGATACA	0.202
CTTATGTC	0.00318
ACGAACAA	0.331
AACGACGG	0.249
AATTCCGT	0.115
CAGCAGAG	-0.263
ACTTATCC	0.11
ATACGTAA	0.24
AATGACAT	0.39
GTAGTGAA	0.0467
GGTACAGA	0.00644
CGACGATA	0.373
AGAAGACT	-0.0993

Sequence	PBM E-score
ATGCCACC	-0.148
ATGATGAG	0.141
ATGTGACA	0.288
TGCACGAA	0.368
CGTATCAA	0.343
AAGTGAAA	-0.0619
AATACGAC	0.278
ACTTCGTC	0.227
ATGACAAA	0.338
CGCCACCA	-0.138
GATACGAC	0.148
AACCAGCC	-0.0913
CAGTGAGA	0.0837
ATCGAAAA	0.0388
CCGTGCAC	0.31
AGCCGTTC	-0.0626
GCCATGAA	-0.0667
ACGCACCA	-0.101
AGCCGTAC	0.238
GTGGACAA	0.133
GTGTGACA	0.116
CATATTAG	0.136
CTCACGTA	-0.0341
CATGATAA	0.356
GCATCGCC	-0.0959

Sequence	PBM E-score
GGATGACA	0.253
AATCCAGG	0.0662
ATTATGGG	0.00349
GACACGAA	0.172
AAAGTATA	0.101
ACTTTGTC	0.217
GCATGATA	0.268
ACGTGCAC	0.112
AGTATGAC	0.186
AGTACATA	0.0814
CCGCGAAC	0.00614
GGGTCTAA	-0.112
GCTGGTTA	-0.0104
GATGGGCA	-0.0389
GCTTCGGA	0.0157
ACAACTCG	0.0757
AAGGATGC	-0.213
ATGAGTCA	0.0874
CATCGTGG	0.0192
ACCACGCT	-0.0224
GTCATCAA	0.31
ACGTGACG	0.201
CGGCCCAC	-0.208
CTGACGAA	0.239
GGCCATCA	-0.255

Sequence	PBM E-score
TATTATCA	0.34
CGTAAATA	0.299
GTCGCGAA	0.188
AGATATCT	0.158
AAGATGAG	0.00927
ATCATCAA	0.26
CGGGCACC	-0.0646
ACGTAAAA	0.317
ACTCGGAG	-0.00102
CATCACAC	0.141
AGTGTCAC	0.174
CATTGTGC	-0.115
GTACGATA	0.259
TGGTGGAA	-0.0333
CGACGGTA	0.322
ATTATCAA	0.193
AGGGGTAT	-0.179
CGTACCAG	0.0671
AATCGTAA	0.145
